Several values for one entry are separate records, joined by “and”; a condition that tells them apart may be missing. Identical values can stand only once. Where a structure was tested more than once in an assay, its records may differ in their call. Activity calls are given as the source filed them. Unless noted, no rule for the calls is given here.
How the values were obtained:
[1] = HepG2 liver cancer cell viability effects, profiling panel, resazurin fluorescence, 24 h, PK04 Diversity Set (AID 1172); details: higher = more signal; also: test concentration not given here
[2] = basal S. cerevisiae growth modulation, no modifier, primary screen, OD600, strain BY4716, 24 h, basal condition (AID 1173); details: OD600, 24 h, higher = more signal, called active from +8 up or from −8 down
[3] = MM1S myeloma cell viability, profiling panel, resazurin fluorescence, basal, 24 h, PK04 Diversity Set (AID 1174); details: higher = more signal, called active from +8 up or from −8 down;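 also: MM1S multiple myeloma cell line; test concentration not given here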
[4] = target: Dihydroorotate dehydrogenase (quinone), mitochondrial (Plasmodium falciparum (isolate 3D7)) (UniProt Q08210); assay: PfDHODH enzyme inhibitors, primary screen, biochemical, C-terminal His tag, absorbance 600 nm (AID 1175); details: DCIP absorbance 600 nm, higher = more signal, called active from +8 up or from −8 down;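 also: recombinant parasite enzyme with a five histidine tag at its C terminus; test concentration not given here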
Chain of Dihydroorotate dehydrogenase (quinone), mitochondrial (Plasmodium falciparum (isolate 3D7)) (Q08210 whole entry, looked up): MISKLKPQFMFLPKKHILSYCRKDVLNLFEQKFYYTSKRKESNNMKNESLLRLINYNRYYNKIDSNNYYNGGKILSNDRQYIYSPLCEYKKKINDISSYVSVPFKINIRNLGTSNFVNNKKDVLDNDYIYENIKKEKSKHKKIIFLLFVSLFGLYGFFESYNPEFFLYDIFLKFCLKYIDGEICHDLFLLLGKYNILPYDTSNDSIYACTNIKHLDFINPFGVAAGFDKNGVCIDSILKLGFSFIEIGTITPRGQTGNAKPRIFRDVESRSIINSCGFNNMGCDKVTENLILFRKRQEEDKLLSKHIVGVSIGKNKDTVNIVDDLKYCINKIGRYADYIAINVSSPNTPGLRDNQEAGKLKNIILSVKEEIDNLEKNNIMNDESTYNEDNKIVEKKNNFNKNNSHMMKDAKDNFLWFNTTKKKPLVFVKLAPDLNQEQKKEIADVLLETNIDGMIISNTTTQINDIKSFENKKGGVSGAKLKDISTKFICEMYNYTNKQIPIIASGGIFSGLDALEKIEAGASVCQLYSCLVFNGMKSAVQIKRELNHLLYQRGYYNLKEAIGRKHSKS

[5] = P. aeruginosa biofilm formation inhibitors, primary screen, strain PAO1, LB-PBS medium, absorbance 600 nm (AID 1176); also: test concentration not given here; details: P. aeruginosa PAO1 growth/biofilm, A600, 12 h; higher = more signal
[6] = S. cerevisiae RM11-1a growth modifiers, primary screen, strain RM11-1a, OD600, basal, 24 h (AID 1177); details: OD600, 24 h, higher = more signal, called active from +8 up or from −8 down;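 also: cultures grown under basal conditions with no added stressor; test concentration not given here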
[7] = E. coli acrAB mutant growth effects, primary screen, E. coli filamentation inducers, strain DRC39, OD650, 24 h (AID 1178); details: higher = more signal, called active from +8 up or from −8 down;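 also: growth measured as culture turbidity by optical density at 650 nm; test concentration not given here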
[8] = E. coli acrAB mutant growth effects, primary screen, E. coli filamentation inducers, strain DRC39, OD650, 48 h (AID 1179);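 also: screen aims at cell division blockers that make cells filament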; details: E. coli DRC39 delta-acrAB growth, higher = more signal, called active from +8 up or from −8 down
[9] = RPMI8226 myeloma cell viability, profiling panel, resazurin fluorescence, basal, 24 h, PK04 Diversity Set (AID 1180); details: higher = more signal;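 also: RPMI8826 multiple myeloma cell line at 5000 cells per well; test concentration not given here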
[10] = target: E3 ubiquitin-protein ligase XIAP (Homo sapiens) (UniProt P98170); assay: XIAP binders, primary screen, biophysical, small-molecule microarray, fluorescence 635 nm (AID 1181); details: small-molecule microarray binding, higher = more signal;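 also: score merges 667 nm emission and signal to noise over triplicate slides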
Chain of E3 ubiquitin-protein ligase XIAP (Homo sapiens) (P98170 whole entry, looked up): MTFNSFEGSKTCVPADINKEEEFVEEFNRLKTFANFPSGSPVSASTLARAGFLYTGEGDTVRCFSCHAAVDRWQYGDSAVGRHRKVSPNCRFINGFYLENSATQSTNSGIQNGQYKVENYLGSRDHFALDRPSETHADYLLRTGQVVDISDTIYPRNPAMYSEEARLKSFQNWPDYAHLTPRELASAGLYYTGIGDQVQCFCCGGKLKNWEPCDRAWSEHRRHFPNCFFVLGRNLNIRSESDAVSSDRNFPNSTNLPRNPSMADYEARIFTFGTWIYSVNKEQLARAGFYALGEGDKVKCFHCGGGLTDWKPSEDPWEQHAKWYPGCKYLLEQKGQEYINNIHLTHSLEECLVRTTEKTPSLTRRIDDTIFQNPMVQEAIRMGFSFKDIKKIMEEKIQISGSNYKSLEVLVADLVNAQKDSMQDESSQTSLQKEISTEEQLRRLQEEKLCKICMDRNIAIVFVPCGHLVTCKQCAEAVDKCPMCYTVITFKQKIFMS

Structure (SMILES) | z-score [1] | z-score [2] | z-score [3] | composite z-score [4] | z-score [5] | z-score [6] | z-score [7] | z-score [8] | z-score [9] | composite z-score [10]
CO[C@@H]1COC(=O)CC=C[C@H](C)[C@@H](NS(=O)(=O)c2ccc(C)cc2)COC(=O)CC=C[C@@H]1C | 0.157 and 1.73 | -0.627 (inactive) and -0.634 (inactive) | 0.445 (inactive) and 0.542 (inactive) | -0.198 (inactive) and -0.555 (inactive) | -0.531 (inactive) and -0.479 (inactive) | 0.344 (inactive) and 0.104 (inactive) | 0.643 (inactive) and 0.426 (inactive) | 0.292 (inactive) and 0.187 (inactive) | -0.325 and 0.774 | -0.209 and -0.304
C=CCN(C(=O)C1N(c2ccc(CCO)cc2)C(=O)C2C(C(=O)O)C3C=CC21O3)c1ccc(OC)cc1 (centres undefined) | -1.89 and 0.336 | -0.311 (inactive) and -0.641 (inactive) | -1.58 (inactive) and 0.522 (inactive) | 0.51 (inactive) and -0.392 (inactive) | -0.606 (inactive) and 0.428 (inactive) | 0.671 (inactive) and -0.529 (inactive) | -0.782 (inactive) and 0.15 (inactive) | -0.949 (inactive) and -0.249 (inactive) | -0.641 and -0.0655 | 0.0808 and -0.0054
C=CCN(C(=O)C(c1cccs1)N(C(=O)/C=C\C(=O)O)c1ccc(CCO)cc1)c1ccc(OC)cc1 (centres undefined) | 0.495 and -0.158 | -1.66 (inactive) and -1.5 (inactive) | 0.777 (inactive) and 0.249 (inactive) | -1.09 (inactive) and -4.45 (inactive) | 0.413 (inactive) and -0.497 (inactive) | -0.405 (inactive) and 0.127 (inactive) | 1 (inactive) and 0.244 (inactive) | 0.78 (inactive) and 0.864 (inactive) | 0.32 and 0.335 | 0.184 and 0.284
Cc1cc2c(nc1C)CCCN2CC(O)CN1CCCc2nc(-c3ccc(Br)cc3)ccc21 (centres undefined) | -0.366 and -0.367 | -7.09 (inactive) and -1.64 (inactive) | -0.959 (inactive) and -0.771 (inactive) | 1.95 (inactive) and 1.18 (inactive) | -0.257 (inactive) and -0.0569 (inactive) | 1.37 (inactive) and 0.795 (inactive) | -0.342 (inactive) and 0.458 (inactive) | -0.752 (inactive) and 0.0169 (inactive) | 0.0199 and -0.821 | 1.1 and 1.9
COC(=O)[C@@]1(Cc2ccccc2)[C@H]2c3cc(C(=O)N(C)C)n(C[C@H](O)CO)c3C[C@H]2CN1C(=O)c1ccccc1 | -0.777 and -0.734 | 0.168 (inactive) and 1.78 (inactive) | -0.939 (inactive) and -0.957 (inactive) | -0.402 (inactive) and 0.547 (inactive) | 1.32 (inactive) and 0.15 (inactive) | 1.03 (inactive) and -0.204 (inactive) | 0.146 (inactive) and -0.785 (inactive) | -0.121 (inactive) and -0.352 (inactive) | -0.205 and -0.62 | 0.333 and 0.107
COC(=O)[C@@]1(Cc2ccc(OC)cc2)[C@H]2c3cc(C(=O)N(C)C)n(Cc4ccc(O)c(OC)c4)c3C[C@H]2CN1C(=O)c1ccccc1 | 0.613 and -0.518 | 1.5 (inactive) and 1.69 (inactive) | -0.475 (inactive) and -1.77 (inactive) | 0.243 (inactive) and 0.355 (inactive) | -0.499 (inactive) and -0.347 (inactive) | 0.884 (inactive) and 1.29 (inactive) | 0.247 (inactive) and 0.423 (inactive) | -0.128 (inactive) and -0.102 (inactive) | 0.381 and -2.92 | -0.207 and 0.277
C#CCN1C(/C=C/c2ccccc2)C(=O)OC[C@H]1c1ccccc1 (some centres undefined) | 0.0256 and 1.82 | -5.79 (inactive) and -4.84 (inactive) | 0.911 (inactive) and 0.42 (inactive) | -3.42 (inactive) and -0.43 (inactive) | -0.73 (inactive) | -2.77 (inactive) and -0.151 (inactive) | 2.04 (inactive) and 0.715 (inactive) | 0.639 (inactive) and -0.294 (inactive) | 0.681 and 1.36 | 0.0727 and -0.0871
CO[C@@H]1COC(=O)[C@H](Cc2ccccc2)NC(=O)CC=C[C@@H](C)[C@H](OC)COC(=O)[C@@H](C)NC(=O)CC=C[C@H]1C | 0.959 and 0.62 | -1.78 (inactive) and -1.48 (inactive) | 1.27 (inactive) and 0.921 (inactive) | -0.595 (inactive) and -0.614 (inactive) | – | -1.34 (inactive) and -1.08 (inactive) | 0.357 (inactive) and 0.951 (inactive) | 0.067 (inactive) and 0.74 (inactive) | 1 and -0.289 | -0.203 and -0.192
CCOC(=O)[C@@H]1CC=C2CC1C(=O)N1CCC[C@@H]1[C@H]2O[Si](C)(C)C(C)(C)C (some centres undefined) | -0.464 and 1.65 | 0.0163 (inactive) and -8.53 (active) | -0.226 (inactive) and 1.07 (inactive) | -0.259 (inactive) and -0.198 (inactive) | -0.0825 (inactive) and -0.377 (inactive) | -1.35 (inactive) and 0.069 (inactive) | 0.03 (inactive) and 0.867 (inactive) | 0.262 (inactive) and -0.586 (inactive) | -0.516 and 0.845 | -0.343 and -0.171

— PubChem BioAssay
